About 83,000 compounds went through this panel and 20% of them were active in at least one assay; those are over-represented in the sample as a whole.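 Cell lines were cultured in 96-well plates, exposed to a single compound concentration, and assessed for percent growth 48 hours later.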 Unmarked numbers belong to inactive results. The source made the active and inactive calls. How the source made its calls: active means growth percent below 10; inactive means the rest.

This passage reports growth results from PubChem BioAssay (NCI).

Test systems include NCI-H23 lung; NCI-H226 lung; NCI-H322M lung; HOP-62 NSCLC; NCI-H460 lung; HOP-92 NSCLC; NCI-H522 lung; A549/ATCC NSCLC; 786-0 renal; COLO 205 colon.
Holding throughout (assay): NCI-60 one-dose screen, 48 h (100 = growth as untreated, 0 = no growth, -100 = all killed)
Holding throughout (settings): 10 µM unless noted

Regarding `CCCCCCCCCCCCCCCCCC1=NC(C)(C)CN1CC(C)O` (stereo not given), the growth was 84.8% in the test with NCI-H23 lung; 102% with NCI-H226 lung; 71.4% with NCI-H322M lung; 85.2% in the test with HOP-62 NSCLC; 4.24% (active) in the test on NCI-H460 lung; 43.6% with HOP-92 NSCLC. Further, the growth with NCI-H522 lung is 25.8%; in the test on A549/ATCC NSCLC, 19.1%; with 786-0 renal, 83.9%; with COLO 205 colon, 34%.

Take `CCOC(=O)c1cc(C(=O)c2cc(OC)c(OC)c(OC)c2)n2ccccc12`: the growth is 38.9% in the test on NCI-H23 lung; 34.5% with NCI-H226 lung; 49.7% with NCI-H322M lung; 28.3% in the test on HOP-62 NSCLC; 14.2% in the test on NCI-H460 lung; 54.1% in the test on HOP-92 NSCLC. Also, the growth with NCI-H522 lung is 26%; with A549/ATCC NSCLC, 25.7%; with 786-0 renal, 35.5%; with COLO 205 colon, -31.8% (active).

As for `COc1cc2c(c(OC)c1OC)C(=O)CC(c1cccc(NC(=O)c3ccc(C#N)cc3)c1)O2` (stereo not given), the growth with NCI-H23 lung was 70.6%; in the test on NCI-H226 lung it was 68.3%; in the test with NCI-H322M lung, 91.4%; in the test on HOP-62 NSCLC, 73.6%; with NCI-H460 lung, 85.6%; in the test on HOP-92 NSCLC it was 67.6%. The growth with NCI-H522 lung is 46.6%; with A549/ATCC NSCLC, 77.4%; with 786-0 renal, 91.9%; in the test with COLO 205 colon it was 90.6%.

With `CS(=O)(=O)c1nnc(-c2ccccc2)s1`, the growth in the test on NCI-H23 lung is 99.4%; in the test on NCI-H226 lung it was 113%; with NCI-H322M lung, 111%; in the test on HOP-62 NSCLC, 85.5%; with NCI-H460 lung, 111%; in the test on HOP-92 NSCLC, 103%. Besides, the growth in the test on NCI-H522 lung was 11.6%; in the test with A549/ATCC NSCLC, 87.1%; with 786-0 renal it was 88.7%; with COLO 205 colon, 77.3%.

Regarding `O=C(NNC(=O)c1nc2cc(F)ccc2n2cccc12)c1cnccn1`, the growth was 45.7% in the test with NCI-H23 lung; 42.4% in the test with NCI-H226 lung; 45.2% with NCI-H322M lung; 29.7% in the test on HOP-62 NSCLC; 14.7% in the test on NCI-H460 lung; 47.7% in the test on HOP-92 NSCLC. Further, the growth in the test on NCI-H522 lung was 56.1%; with A549/ATCC NSCLC it was 28.5%; in the test with 786-0 renal, 51.9%; in the test on COLO 205 colon, 16.5%.

On to `CN1CCN(CCCOc2cccc3nc(Nc4ccc(F)c(F)c4)ccc23)CC1`, for which the growth is 36% with NCI-H23 lung; 56.2% with NCI-H226 lung; -13.6% (active) with NCI-H322M lung; 5.44% (active) in the test with HOP-62 NSCLC; -26% (active) in the test on NCI-H460 lung; 0.0965% (active) in the test with HOP-92 NSCLC. For the same compound, the growth is -58.6% (active) in the test on NCI-H522 lung, 3.54% (active) in the test on A549/ATCC NSCLC, -12.3% (active) in the test with 786-0 renal and -82.1% (active) with COLO 205 colon.

For `O=C(Nc1ccccc1O)c1ccc(CNC(=O)c2ccsc2Nc2ccnc(C(F)(F)F)c2)cc1`, the growth in the test with NCI-H23 lung is 13.5%; in the test on NCI-H226 lung it was 38.3%; with NCI-H322M lung it was 46.1%; in the test with HOP-62 NSCLC, 47.6%; in the test on NCI-H460 lung it was 26%; in the test on HOP-92 NSCLC, -2.27% (active). The growth with NCI-H522 lung was -24% (active); with A549/ATCC NSCLC, 27.6%; with 786-0 renal it was 42.8%; with COLO 205 colon, 47.3%.

Take `Cc1nc2c(=O)nc3s/c(=C\c4ccco4)c(=O)n3c2nc1C`: the growth with NCI-H23 lung was 96.8%; with NCI-H226 lung, 97%; with NCI-H322M lung, 93.5%; in the test on HOP-62 NSCLC, 94.8%; with NCI-H460 lung it was 101%; with HOP-92 NSCLC, 85.8%. The growth was 85.1% with NCI-H522 lung, 81.2% in the test with A549/ATCC NSCLC, 97.1% in the test on 786-0 renal and 116% in the test on COLO 205 colon.

In the case of `CCOC(=O)C#Cc1c(C(=O)OCC)nnn1Cc1ccc(C(F)(F)F)cc1`, the growth is 97.9% in the test on NCI-H23 lung; 71.9% in the test with NCI-H226 lung; 93.4% in the test on NCI-H322M lung; 103% in the test on HOP-62 NSCLC; 95.8% in the test on NCI-H460 lung; 65.5% with HOP-92 NSCLC. The growth in the test with NCI-H522 lung was -15.1% (active); in the test with A549/ATCC NSCLC, 95.8%; in the test on 786-0 renal, 43.6%; with COLO 205 colon it was 17.2%.

Consider `CN(CCCNC(=O)Cc1ccc2ccc3cccc4ccc1c2c34)CCCNc1cc(-c2ccc3ccccc3c2)nc2ccccc12`, for which the growth with NCI-H23 lung was -82.1% (active); in the test on NCI-H226 lung, -39.5% (active); with NCI-H322M lung, -83.2% (active); with HOP-62 NSCLC, -85.9% (active); in the test on NCI-H460 lung it was -73.9% (active); with HOP-92 NSCLC it was -88.8% (active). For the same compound, the growth in the test on NCI-H522 lung was -42.9% (active); in the test with A549/ATCC NSCLC it was 1.17% (active); in the test with 786-0 renal, -80.2% (active); in the test on COLO 205 colon it was -77.3% (active).

Take `O=C1Nc2ccccc2/C1=C/c1cccn1C(=O)c1ccc(Cl)s1`: the growth is 30.2% with NCI-H23 lung; 61.7% in the test with NCI-H226 lung; 50.4% with NCI-H322M lung; 52.3% with HOP-62 NSCLC; 75.7% in the test with NCI-H460 lung; 70.2% in the test with HOP-92 NSCLC. Moreover, the growth with NCI-H522 lung is 37.8%; in the test on A549/ATCC NSCLC, 23.4%; with 786-0 renal it was 85.3%; in the test with COLO 205 colon, 68%.

Take `Cc1ccc(C=C2C(=O)NC(=O)NC2=O)cc1`: the growth in the test with NCI-H23 lung was 102%; with NCI-H226 lung, 105%; with NCI-H322M lung, 110%; in the test with HOP-62 NSCLC, 92.1%; with NCI-H460 lung, 108%; with HOP-92 NSCLC, 110%. Besides, the growth in the test with NCI-H522 lung was 85.9%; with A549/ATCC NSCLC, 87.8%; in the test on 786-0 renal it was 107%; in the test with COLO 205 colon, 98.3%.

For the compound `Cc1nc2ccccc2c(/C=C/c2ccccc2)c1C(=O)/C=C/c1ccccc1`, the growth in the test with NCI-H23 lung is 28.7%; with NCI-H226 lung, 65.1%; in the test with NCI-H322M lung, 43.8%; in the test with HOP-62 NSCLC, 6.52% (active); in the test on NCI-H460 lung, -20.8% (active); in the test with HOP-92 NSCLC, 79.6%. Further, the growth was 15.9% in the test on NCI-H522 lung, 23.2% in the test on A549/ATCC NSCLC, 31.5% with 786-0 renal and 15.7% in the test with COLO 205 colon.

With `CN1CCN(CCOc2ccc(-c3cnc4c(-c5cccc(F)c5F)cnn4c3)cc2)CC1`, the growth with NCI-H23 lung was 35.9%; in the test with NCI-H226 lung it was 97.9%; in the test with NCI-H322M lung, 96%; in the test on HOP-62 NSCLC, 106%; with NCI-H460 lung, -55.9% (active); in the test on HOP-92 NSCLC, 100%. In addition, the growth in the test on NCI-H522 lung was 88.6%; in the test with A549/ATCC NSCLC it was -7.4% (active); in the test with 786-0 renal, -61.4% (active); with COLO 205 colon, 87.6%.
